# Assay results taken from PubChem BioAssay (Tox21).
# Unmarked numbers belong to inactive results. Where a call stands in place of a potency, no number is given. Activity calls are given as the source filed them. The call rests on the fitted dose curve.
# Test: qHTS assay to identify small molecule agonists of the sonic hedgehog signaling (Shh) pathway (AID 1259368);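 further: NIH/3T3-derived 3T3Gli1-Luc cells carrying a stable Gli1-driven firefly luciferase reporter; nearly all actives have a fitted effect of over 15% in size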
# Conditions: NIH/3T3 Gli1-Luc reporter, luciferase, 24 h; series mostly up to 92.4 µM
# Excerpt: National Center for Advancing Translational Sciences [NCATS]
# NIH Chemical Genomics Center [NCGC]
# U.S. Environmental Protection Agency [EPA]
# National Institutes of Environmental Health Sciences [NIEHS]
# National Toxicology Program [NTP]
# The sonic hedgehog (Shh) pathway is essential for normal embryonic development. Dysregulation of the Shh pathway can cause severe developmental defects in organs. Therefore chemicals that interfere with the pathway are potential developmental toxicants. A cell line designated 3T3Gli1-Luc (DMB/OARSA/CFSAN/FDA, Laurel, MD), a NIH/3T3 derived clone containing stably integrated Gli1-Luc reporter is used to detect chemical interference of the Shh pathway, by changes in the expression of the firefly Luc gene under the control of the Gli1 transcriptional response element. This cell line was used to screen Tox21 libraries for identifying and prioritizing the potential developmental toxicants that interfere Shh pathway.
# 3T3 Gli1-Luc cells were dispensed at 2,000 per well in 5uL of culture medium into white solid bottom 1536-well plates (Greiner Bio-One, Monroe, NC) using a Multidrop Combi (Thermo Scientific, Waltham, MA) dispenser. The assay plates were incubated at 37 C and 5% CO2 for 4hr, and then 23nL of compounds dissolved in DMSO and positive control were transferred using a Pintool station (Wako, San Diego, CA). The assay plates were incubated at 37C and 5% CO2 for 24hr. For luciferase read, 4uL of Amplite Luciferase reporter gene assay reagent (AAT Bioquest, Inc. Sunnyvale, CA) was added to each well of the assay plates using Flying Reagent Dispenser (FRD, Aurora Discovery, San Diego, CA) and incubated at room temperature for 30min. The luminescence signal was measured using a ViewLux plate reader (Perkin Elmer, Shelton, CT).
Compound,Potency,activity change
CN1CC[C@]23c4c5ccc(O)c4O[C@H]2[C@@H](O)CC[C@H]3[C@H]1C5,inactive,–
CC(C)(C)c1ccc(CCOc2ncnc3ccccc23)cc1,inactive,–
CN(C)c1ccc(N=O)cc1,inactive,–
O=C(N/N=C/c1ccc([N+](=O)[O-])o1)c1cc([N+](=O)[O-])cc([N+](=O)[O-])c1O,inactive,–
CCCN(CCC)c1c([N+](=O)[O-])cc(C(C)C)cc1[N+](=O)[O-],inactive,–
CCCC(C)(COC(N)=O)COC(=O)NC(C)C (stereo not given),inactive,–
Clc1ccccc1,inactive,–
CC(Cl)C(=O)O (stereo not given),inactive,–
CC(C)(C#N)C(C)(C)C#N,inactive,–
CON(C)C(=O)Nc1ccc(Cl)cc1,inactive,–
CCCCC(CC)CO[N+](=O)[O-] (stereo not given),inactive,–
CC(Oc1cccc(Cl)c1)C(=O)O (stereo not given),inactive,–
CC(C)c1ccc(NC(=O)N(C)C)cc1,inactive,–
O=[N+]([O-])/C=C/c1ccccc1,inactive,–
O=C(Cc1ccccc1)OCCc1ccccc1,inactive,–
C[C@]12C=CC3=C4CCC(=O)C=C4CC[C@H]3[C@@H]1CC[C@@H]2O,inactive,–
CCCCCBr,inactive,–
CCCCC(CC)COC(=O)c1c(Br)c(Br)c(Br)c(Br)c1C(=O)OCC(CC)CCCC (stereo not given),inactive,–
C[N+]1(CCC(C(N)=O)(c2ccccc2)c2ccccc2)CCCCC1,inactive,–
Nc1c(Br)cc(Br)c2c1C(=O)c1ccccc1C2=O,–,"9.18% [at 18.9 µM, hits give high values]"

Compound,Potency,activity change
COC1CC(=C(c2cccs2)c2cccs2)C[N+](C)(C)C1 (stereo not given),inactive,–
CC(C)(C)NCC(O)c1cc(Cl)c(N)c(C(F)(F)F)c1 (stereo not given),inactive,–
O=[N+]([O-])c1cc(Cl)c(Cl)cc1Cl,inactive,–
CCC1(CC)C(=O)NC(=O)NC1=O,inactive,–
CC(C)OC(=O)Cc1ccccc1,inactive,–
O=P(OCC(Br)CBr)(OCC(Br)CBr)OCC(Br)CBr (stereo not given),inactive,–
C=CC(=O)OCC,inactive,–
CC[N+]1(CCOC(=O)C(O)(c2ccccc2)c2ccccc2)CCCCC1,inactive,–
C=CCOCC1CO1 (stereo not given),inactive,–
CCC1(C2=NCCN2)Cc2ccccc2O1 (stereo not given),inactive,–
N#CC(C#N)=C(C#N)C#N,inactive,–
C[CH2][Hg][S]c1ccccc1C(=O)O,inactive,–
OCCSSCCO,inactive,–
COCc1cnc(C2=NC(C)(C(C)C)C(=O)N2)c(C(=O)O)c1 (stereo not given),inactive,–
Cc1ncc(C[n+]2csc(CCO)c2C)c(N)n1,inactive,–
O=C([O-])c1ccccn1.O=C([O-])c1ccccn1.O=C([O-])c1ccccn1.[Cr+3],inactive,–
NC(=O)CF,inactive,–
CN(C)N,inactive,–
C=CCc1ccccc1O,inactive,–
O=C(N[C@H]1CN2CCC1CC2)c1ccc2c(c1)OCCO2,inactive,–
